Assay outcomes (PubChem BioAssay)
BoNT A protease: BoNT A light chain protease inhibition; multiplex microsphere protease substrate cleavage, flow cytometry; inhibition, % at 10 µM; 360,000 compounds, 0.17% hits; AID 588499; further: plate controls were buffer without enzyme for full effect and enzyme alone for no effect
Anthrax LF inh2: anthrax lethal factor protease inhibition; P15917; multiplex microsphere protease cleavage assay, LF; inhibition, % at 10 µM; 360,000 compounds, 0.12% hits; AID 588501; further: plate controls were buffer without enzyme for full effect and enzyme alone for no effect
Target sequence (P15917 whole entry, looked up): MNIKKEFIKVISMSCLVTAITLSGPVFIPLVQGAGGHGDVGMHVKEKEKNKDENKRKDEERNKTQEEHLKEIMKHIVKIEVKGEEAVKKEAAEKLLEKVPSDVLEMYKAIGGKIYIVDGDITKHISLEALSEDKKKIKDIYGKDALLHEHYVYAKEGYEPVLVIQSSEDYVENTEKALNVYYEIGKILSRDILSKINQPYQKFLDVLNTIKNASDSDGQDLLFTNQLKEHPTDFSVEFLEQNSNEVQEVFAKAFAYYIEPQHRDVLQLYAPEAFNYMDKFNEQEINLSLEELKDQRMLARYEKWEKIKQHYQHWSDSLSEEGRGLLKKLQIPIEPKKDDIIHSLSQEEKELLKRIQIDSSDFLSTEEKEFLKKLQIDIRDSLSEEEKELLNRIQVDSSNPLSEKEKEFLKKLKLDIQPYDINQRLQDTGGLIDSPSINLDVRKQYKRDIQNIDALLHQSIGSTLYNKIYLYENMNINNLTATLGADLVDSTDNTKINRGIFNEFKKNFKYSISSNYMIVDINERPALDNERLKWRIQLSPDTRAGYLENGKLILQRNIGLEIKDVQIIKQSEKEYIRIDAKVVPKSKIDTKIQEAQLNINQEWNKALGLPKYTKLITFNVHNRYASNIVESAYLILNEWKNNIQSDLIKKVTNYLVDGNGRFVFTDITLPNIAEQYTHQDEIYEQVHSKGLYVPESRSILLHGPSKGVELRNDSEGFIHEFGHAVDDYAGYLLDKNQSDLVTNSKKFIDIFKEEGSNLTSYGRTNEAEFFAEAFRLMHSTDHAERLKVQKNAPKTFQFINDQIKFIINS
Bead autofluor: compound fluorescence in toxin protease inhibitor counterscreen. fluorescence intensity (test concentration not listed). compound autofluorescence counterscreen, microsphere flow cytometry; hits give high values. AID 624483. 360,000 compounds, 3.1% hits; in the data active means fluorescence intensity above about 16000; inconclusive means no clear call, values can overlap the other calls
BoNT F protease: BoNT F light chain protease inhibition; Multiplex microsphere protease cleavage assay, flow cytometry; inhibition, % at 10 µM; 360,000 compounds, 0.22% hits; in the data active means inhibition above about 35%, passing the limit was not always enough; inconclusive means no clear call, values can overlap the other calls; further: plate controls were buffer without enzyme for full effect and enzyme alone for no effect
3CLpro inhibitor: SARS-CoV 3CLpro protease inhibition | recombinant SARS-CoV 3CLpro, quenched FRET peptide cleavage | 290,000 compounds, 0.14% hits | P0C6X7 | inhibition, % at 6 µM | AID 1706; in the data active means inhibition above about 12%
Active calls of the source: *. Rows were chosen to be rich in hits. Some 3.5% of all compounds tested hit in one or more screens of this group. Unless noted, no stated cut-off is given here; in the data, active means inhibition above about 30%; inconclusive means no clear call, values can overlap the other calls; inactive means below that.

How did O=C(N/N=C/c1ccc(OCc2ccccc2)cc1)c1cccs1 do in these assays?
BoNT A protease: 2; Anthrax LF inh2: -9; Bead autofluor: 20999*; BoNT F protease: 6; 3CLpro inhibitor: 0

Results for COC(=O)c1ccc(COc2cccc(OC)c2)o1 ?
BoNT A protease: 1; Anthrax LF inh2: -9; Bead autofluor: 22471*; BoNT F protease: -3; 3CLpro inhibitor: -1

Results for Cn1c(=O)cc(OCCCC(=O)Nc2ccc3c(c2)OCCO3)c2ccccc21 ?
BoNT A protease: 2; Anthrax LF inh2: -2; Bead autofluor: 21630*; BoNT F protease: 2; 3CLpro inhibitor: -1

How did CC(C)c1nnc(NC(=O)CCC(=O)Nc2ccc(Cl)cc2)s1 do in these assays?
BoNT A protease: 1; Anthrax LF inh2: 1; Bead autofluor: 5552; BoNT F protease: 2; 3CLpro inhibitor: -4

How did CSc1cccc(NC(=O)CN2C(=O)c3ccccc3S2(=O)=O)c1 do in these assays?
BoNT A protease: 0; Anthrax LF inh2: -1; Bead autofluor: 5249; BoNT F protease: -3; 3CLpro inhibitor: 2

Results for OC(c1ccccc1)(c1nc(-c2ccc3c(c2)OCO3)cs1)C(F)(F)F (configuration not stated) ?
BoNT A protease: 0; Anthrax LF inh2: -3; Bead autofluor: 3181; BoNT F protease: 2

What do the screens show for `O=C(CSc1n[nH]c(-c2ccccn2)n1)Nc1ccc(Cl)cc1`?
BoNT A protease: -4; Anthrax LF inh2: -1; Bead autofluor: 6127; BoNT F protease: -7; 3CLpro inhibitor: -4

Results for S=C(NCCc1ccccc1)NCCc1cnc[nH]1 ?
BoNT A protease: -2; Anthrax LF inh2: 11; Bead autofluor: 3725; BoNT F protease: inconclusive; 3CLpro inhibitor: -6

Results for O=C(c1ccc(-c2ccccc2)cc1)c1ccccc1C(=O)N1CCOCC1 ?
BoNT A protease: 2; Anthrax LF inh2: -2; Bead autofluor: 22303*; BoNT F protease: 4; 3CLpro inhibitor: 1

What do the screens show for `CC(C)(C)CC(C)(C)Nc1c(-c2ccc(O)cc2)nc2cnccn12`?
BoNT A protease: -2; Anthrax LF inh2: -2; Bead autofluor: 16574*; BoNT F protease: -1; 3CLpro inhibitor: -2

Results for COc1ccc(CNC(=O)CSc2nnc(C)s2)cc1 ?
BoNT A protease: inconclusive; Anthrax LF inh2: 0; Bead autofluor: 19126*; BoNT F protease: 3; 3CLpro inhibitor: -1

How did Cc1ccc(N2C3=C(C(=O)CC(C)(C)C3)C(c3cn(C)nc3C)C3=C2CC(C)(C)CC3=O)cc1 do in these assays?
BoNT A protease: 29; Anthrax LF inh2: 12; Bead autofluor: 20845*; BoNT F protease: -14

What do the screens show for `CCc1nc(-c2cc3ccc(C)cc3[nH]c2=O)no1`?
BoNT A protease: 0; Anthrax LF inh2: 2; Bead autofluor: 9970; BoNT F protease: -1; 3CLpro inhibitor: 6

How did CN1CCN(C(=O)c2ccc(-n3cccc3)cc2)CC1 do in these assays?
BoNT A protease: inconclusive; Anthrax LF inh2: 1; Bead autofluor: 20993*; BoNT F protease: -5; 3CLpro inhibitor: -4

Results for COc1ccc(-n2nnnc2SCC(N)=O)cc1 ?
BoNT A protease: 0; Anthrax LF inh2: -2; Bead autofluor: 3783; BoNT F protease: -10; 3CLpro inhibitor: 3

What do the screens show for `O=C(CC1C(=O)NCCN1C(=O)Nc1ccccc1)Nc1ccc2c(c1)OCCO2` (configuration not stated)?
BoNT A protease: 0; Anthrax LF inh2: -3; Bead autofluor: 16409*; BoNT F protease: -5; 3CLpro inhibitor: -1

What do the screens show for `Cc1ccc(S(=O)(=O)N2CC3CCCN3c3ccc(C(F)(F)F)cc32)cc1` (configuration not stated)?
BoNT A protease: 1; Anthrax LF inh2: -6; Bead autofluor: 3319; BoNT F protease: 1; 3CLpro inhibitor: -2

What do the screens show for `CCOC(=O)C1CCCN(C(=O)c2cn(CC)c3ccc(S(=O)(=O)N4CCCC4)cc3c2=O)C1` (configuration not stated)?
BoNT A protease: 1; Anthrax LF inh2: -4; Bead autofluor: 16154*; BoNT F protease: -2; 3CLpro inhibitor: 0

How did COC(=O)c1nn(-c2ccccc2)c(=O)cc1Oc1ccccc1 do in these assays?
BoNT A protease: 0; Anthrax LF inh2: -2; Bead autofluor: 22483*; BoNT F protease: 1; 3CLpro inhibitor: 0

What do the screens show for `Cc1ccc(S(=O)(=O)NCCC(=O)NCc2cccnc2)cc1`?
BoNT A protease: 1; Anthrax LF inh2: -10; Bead autofluor: 5368; BoNT F protease: -2; 3CLpro inhibitor: 0

How did C=CCNC(=S)NNC(=O)c1ccc(OC(C)C)cc1 do in these assays?
BoNT A protease: -1; Anthrax LF inh2: -9; Bead autofluor: 9572; BoNT F protease: -12; 3CLpro inhibitor: 5

What do the screens show for `Cc1ccc(S(=O)(=O)N2CCN(c3nc(C(C)C)c4c(c3C#N)CC(C)(C)OC4)CC2)cc1`?
BoNT A protease: 4; Anthrax LF inh2: -1; Bead autofluor: 22172*; BoNT F protease: 7; 3CLpro inhibitor: -1

How did Nc1ccnn1C1CCNCC1 do in these assays?
BoNT A protease: 8; Anthrax LF inh2: 2; Bead autofluor: 19137*; BoNT F protease: 13; 3CLpro inhibitor: 1

Results for Cc1nc(C2CCC3C4CCC5=CC(=O)CC[C@]5(C)C4CC[C@]23C)cs1 (some centres not stated) ?
3CLpro inhibitor: 2

What do the screens show for `CSCCC(NC(=O)C1CC1)c1nc2ccccc2[nH]1` (configuration not stated)?
BoNT A protease: 0; Anthrax LF inh2: 0; Bead autofluor: 20590*; BoNT F protease: -3; 3CLpro inhibitor: 1

Results for O=C(c1sc2ccccc2c1Cl)N(Cc1ccccc1)C1CCS(=O)(=O)C1 (configuration not stated) ?
3CLpro inhibitor: 9

How did Cc1ccc(NC(=O)CSc2nnc(-c3ccc(S(=O)(=O)N4CCCC4)cc3)o2)cc1C do in these assays?
BoNT A protease: 2; Anthrax LF inh2: 0; Bead autofluor: 21954*; BoNT F protease: 2; 3CLpro inhibitor: 5

Results for Cc1ccc(N2C(=O)N(CC(=O)NCc3ccc(Cl)cc3)C(=O)C2C)cc1 (configuration not stated) ?
BoNT A protease: -1; Anthrax LF inh2: 0; Bead autofluor: 5067; BoNT F protease: -27; 3CLpro inhibitor: 1

What do the screens show for `COc1ccc(C2=NOC(C(=O)NCc3ccco3)C2)cc1` (configuration not stated)?
BoNT A protease: 8; Anthrax LF inh2: -14; Bead autofluor: 20757*; BoNT F protease: 9; 3CLpro inhibitor: 4

What do the screens show for `CSc1ccc(S(=O)(=O)NCc2ccccc2Cl)cc1`?
BoNT A protease: -2; Anthrax LF inh2: -4; Bead autofluor: 11002; BoNT F protease: -9; 3CLpro inhibitor: -1

How did O=C(Nc1ccc(O)cc1)C1CC=CCC1 (configuration not stated) do in these assays?
BoNT A protease: inconclusive; Anthrax LF inh2: -4; Bead autofluor: 18689*; BoNT F protease: -14; 3CLpro inhibitor: -3

Results for CC(C)CN(C(=O)CSc1nc2ccccc2c(=O)[nH]1)c1c(N)n(CC(C)C)c(=O)[nH]c1=O ?
BoNT A protease: 0; Anthrax LF inh2: -6; Bead autofluor: 3891; BoNT F protease: -5
